Reference: PubChem BioAssay AID1508600 (Functional Genomics Laboratory (NCATS/FGL), 2020)
The whole screen tested about 53,000 sequences, of which about 3,700 (7%) were called active.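 How the source made its calls: active means gene knockdowns whose robust z-score for IL-1 alpha signal is at least 2 or at most -2, so actives lie on both sides; inactive means the rest.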 This excerpt belongs to a sample that is enriched for actives.

Assay: Components of the Cytosolic LPS Sensing Pathway: Gene Identification via Genome-wide siRNA Screen;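 further: robust z of the log signal after scaling to non-targeting control siRNA wells of the plate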
Details: RAW264.7 macrophages, IL-1a HTRF, actives lie on both sides, screened at 100 nM (by protocol), cells primed 5 h with Pam3CSK4 first
How it was run: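 Three distinct siRNAs per gene were tested singly at 100 nM in RAW264.7 macrophages. Following Pam3CSK4 priming and 24 hour LipidA transfection, IL-1a secretion was read by HTRF.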
For GCAACUGGUGAUAAGGUGUTT against Flywch1, the z-score was 0.486 (inactive).
In the case of CCAAGUCGUAAUCUAGAAGTT against Scn7a, the z-score is reported as 0.191 (inactive).
In the case of GUUAUAGCGGCGAAGGUGUTT against Maml3, the z-score is reported as 1.02 (inactive).
In the case of GGGCCUGAUCUACCUGUUUTT against Slc6a18, the z-score is reported as 0.255 (inactive).
With GGCUUUUGAAGCCAUCAAGTT against Mrpl57 the z-score was -1.2 (inactive).
In the case of AGAGGAAGCUCGAAAACGGTT against Zrsr2, the z-score is reported as -0.2 (inactive).
With GCCUCUUAGUAGAGACAGUTT against Naa80 the z-score was -0.725 (inactive).
In the case of GGACAAACAGGGAGAAAGATT against Mogat2, the z-score is reported as -0.091 (inactive).
For CCCAGAGCAUGCCAUCAACTT against Orm3, the z-score was -0.38 (inactive).
In the case of CCUUGUGCCAAAUACUUCATT against Inava, the z-score is reported as -0.00772 (inactive).
For GGUAAAGGUAAACUUAUACTT against Vmn1r148, the z-score was -4.68 (active).
In the case of GGAUGCAGUACGAAAUUCUTT against Psmd1, the z-score is reported as -2.93 (active).
For GGCAACUUAGGAGUUAGACTT against Pgam5, the z-score was 0.533 (inactive).
In the case of GCAUGAGUAUUCCAAGGAGTT against Arhgef7, the z-score is reported as -2.36 (active).
In the case of GCGCGCAGUGAACGAAAAATT against Mycn, the z-score is reported as 1.14 (inactive).
In the case of GCUUAGUUUAUGAGAAUGCTT against Ptprh, the z-score is reported as -0.791 (inactive).
In the case of GGCCUUUGAUGACAUGUACTT against Bpifb1, the z-score is reported as -0.378 (inactive).
With GCUCACCCAACAAUAUCCATT against Slc17a8 the z-score was -0.881 (inactive).
With GGUCUCAUAGAGUGUUACUTT against Anapc7 the z-score was 4.38 (active).
In the case of GCUGUCCUGCCGUAAUAGATT against Oma1, the z-score is reported as -0.619 (inactive).
In the case of GCAGGCAUUCUGCUCUAUATT against Oxgr1, the z-score is reported as 1.01 (inactive).
With CGGAAAGUCCGGUUUCGAATT against Grxcr1 the z-score was 0.156 (inactive).
In the case of GGAGAACCAUAAUAAGAGUTT against Tnfrsf26, the z-score is reported as -2.88 (active).
With GGCAUAGCCACUAAAAAAATT against Muc2 the z-score was -0.832 (inactive).
For GCUGUGACUCUACUGGAGGTT against Zfp397, the z-score was 0.746 (inactive).
With CCUUGUUUGAAUAACGAACTT against 5830427D03Rik the z-score was -1.73 (inactive).
In the case of GUGCAUGCAGUGUUGUUUUTT against Magea5, the z-score is reported as 0.711 (inactive).
For GGCAGAGACCACUAAUACCTT against Tmem131l, the z-score was -0.881 (inactive).
For GGACUUCUUAACCGCCCUGTT against Sirt5, the z-score was 0.355 (inactive).
In the case of “CCUUUUUGCUGAAUGUGGATT against Aard”, the z-score is reported as 0.798 (inactive).
In the case of GGAGAUGCCAGAGGUCAAATT against Gzmk, the z-score is reported as 2.08 (active).
For GGUACAGAACAUGUUCUAATT against Klf4, the z-score was 1.18 (inactive).
For CCAGACAUUUGAUAGCCAUTT against Fam241a, the z-score was -1.42 (inactive).
For GGAGGAUCUUUCAAAGAGATT against Egfl8, the z-score was 0.763 (inactive).
For GGCGGAAAAAAAAGUAAUATT against Crebzf, the z-score was 0.926 (inactive).
For GGCAUCAUAAAGCCAGGCATT against Sybu, the z-score was -2.42 (active).
In the case of GGAUAUCGUUGUUUCUGAGTT against Lmbr1, the z-score is reported as -1 (inactive).
With GGAGUUCACGGAUCUUGAGTT against Ppp1r37 the z-score was 0.226 (inactive).
In the case of GCAUCUCUCUAAUAGCCUUTT against Nop16, the z-score is reported as 1.24 (inactive).
With CCCAGAACGGGAUGAUUCUTT against Trex2 the z-score was 2.77 (active).
For GGAGGAGAACAGCAAUCUUTT against Speer4d, the z-score was -2.38 (active).
In the case of GGACUCCUCCCAAGACGAATT against Avil, the z-score is reported as -0.118 (inactive).
In the case of GGAAGAAAGAGAGGUGUGATT against Nxf2, the z-score is reported as -2.26 (active).
For GCUAAUAUGCCACUGCCCGTT against Pls3, the z-score was 1.55 (inactive).
In the case of CGAUGCUGUUCUUCAAUGUTT against Krt222, the z-score is reported as 1.23 (inactive).
For CCACAUCAAGUCUAUCAUCTT against Ryr1, the z-score was -1.19 (inactive).
For CCCAGACGAGAACUGUAUCTT against Sqor, the z-score was -0.0381 (inactive).
For GGUCAGAAUCUUUGUUCCUTT against Ndufs4, the z-score was -0.912 (inactive).
For GGGUAGGCAAAGUUUUCAATT against 1700029M20Rik, the z-score was 4.63 (active).
For GGCAAAAAGGGAUGUUACCTT against Map1lc3b, the z-score was -0.221 (inactive).
In the case of CGCAGAGAGUAGAAAAUUGTT against Pdia5, the z-score is reported as -0.428 (inactive).
In the case of GCCUUAGGAAAUUCUCAAUTT against Rbm12b2, the z-score is reported as 0.334 (inactive).
For GCAUUGAGAUGAGAGCCUATT against Uroc1, the z-score was -0.167 (inactive).
In the case of GGAUGUAAAAUGCAGUUUATT against Tmsb4x, the z-score is reported as 0.855 (inactive).
In the case of CCUACCACAACAUGUAUCCTT against S100a11, the z-score is reported as 2.25 (active).
In the case of GGUUUAUAUCCGUACACCUTT against Sp2, the z-score is reported as 1.97 (inactive).
In the case of CGUGGUGCCUUUGAAUCUGTT against 9530056K15Rik, the z-score is reported as 1.2 (inactive).
In the case of GCAACAAUAUUGCUCUAGATT against Galntl6, the z-score is reported as -0.452 (inactive).
In the case of GGGAAUUUCCUGAAAUCCUTT against Mettl8, the z-score is reported as -0.167 (inactive).
In the case of GGUUCCUACACGAAAGGAUTT against Eif2b4, the z-score is reported as 0.14 (inactive).
With GCACGGUAUCUCGAAGUCGTT against Spata18 the z-score was -0.785 (inactive).
For GCGUAUUUCCUUUCGGAGUTT against Exoc3, the z-score was 0.116 (inactive).
In the case of GGAGAAACAGAAGUAUUGATT against Nsa2, the z-score is reported as -0.559 (inactive).
For CCGUGAUAACAACAUUUGUTT against Olfr750, the z-score was -0.833 (inactive).
With GGUGAAGCAGUUUGACUUCTT against Rbm18 the z-score was 0.0154 (inactive).
For GGAAAUCUUCAUGAUCAGUTT against Fam24b, the z-score was -2.24 (active).
In the case of GGAGAAAAUACAACUGUGATT against Ctrc, the z-score is reported as -1.05 (inactive).
For GGGAUUCCACGGAUACUGUTT against Rnase13, the z-score was -0.858 (inactive).
With GGAAAUUGCACCUUUAAAGTT against Rnf130 the z-score was 0.335 (inactive).
In the case of GGUUCUAAUAAAAAUCGGUTT against Pcdhb1, the z-score is reported as 0.659 (inactive).
In the case of GCACACUGAUGAACUUACCTT against Ston2, the z-score is reported as 2.55 (active).
For GGGCCAAUGAUGGACUUCCTT against Syp, the z-score was 0.33 (inactive).
With GGAGCUGUAUGACCAUGCCTT against Rab25 the z-score was -2.03 (active).
With GGGAUUUUAUCAUACAAACTT against Ppil4 the z-score was 0.774 (inactive).
For CCAGGUUCUCCGAAUCUCUTT against Cpa1, the z-score was -0.854 (inactive).
With GGAAGGUCUUCGAGAUUUUTT against Gpr75 the z-score was 4.56 (active).
For CCAUAUCAGGCAUAGCAGUTT against Nthl1, the z-score was -0.772 (inactive).
For GGGACUCUAAAAACAAUGATT against Zkscan14, the z-score was 2.67 (active).
For CACGCAGAUGAUUAAGUUGTT against Olfr1000, the z-score was 1.25 (inactive).
In the case of GCUCAUUGGGAUCAUUGGUTT against Fancd2, the z-score is reported as 1.45 (inactive).
For GGAUUACCGGCAGCUGGAATT against Dnm1, the z-score was 2.24 (active).
For GCCUGAUAGUGGUGGACAGTT against Tmem45a2, the z-score was 3.29 (active).
For GCUGUUUUAUCUCCAAUGGTT against Araf, the z-score was 1.73 (inactive).
In the case of GGUGAUCAUGCUAACCUUUTT against Pcolce, the z-score is reported as 0.436 (inactive).
In the case of CCAAGAUCGAUCAUUUUGGTT against Gm527, the z-score is reported as -0.794 (inactive).
For CCUUAUCUGGAGUGCGAGATT against Gpr158, the z-score was 0.452 (inactive).
With GGAUUUGGAGUAGAUCAAUTT against Tial1 the z-score was 0.638 (inactive).
In the case of GCUGUUUUAGUAGAGGUAATT against Tsfm, the z-score is reported as -0.708 (inactive).
In the case of GGAGAGUCAAGUCUUUUCUTT against Dnal4, the z-score is reported as 0.0546 (inactive).
For GGUCCAUAACUUGUGUGCUTT against 3300002I08Rik, the z-score was -0.462 (inactive).
With CGGCAUGCUGUGGAAAAAGTT against Btrc the z-score was -0.869 (inactive).
For GGCCUACCUAUAGAAAUGATT against Pgap1, the z-score was 0.208 (inactive).
For “GCGCGAUUCAGAGGUUUCATT against Raver2”, the z-score was 0.238 (inactive).
In the case of GGCAUUAAUAUGUCUGACUTT against Tada1, the z-score is reported as -0.0627 (inactive).
In the case of GCAACUUGUUAGUGGACUCTT against Olfr620, the z-score is reported as -1.08 (inactive).
For GGUGAUCGAGGAGAGUCUATT against Oaf, the z-score was -0.737 (inactive).
For GCUUCCUUAUUGACAAUGGTT against Rbm19, the z-score was 0.596 (inactive).
In the case of GGAUGUGACGCACACAUGUTT against Cdip1, the z-score is reported as 1.11 (inactive).
With GGGAGUUUUUAUAUGGUUUTT against Ybey the z-score was 1.27 (inactive).
In the case of GGACUGUGAGGCCUAUGAATT against Cd72, the z-score is reported as -0.1 (inactive).
In the case of GCCACUUUAGUAUGGAAUGTT against Nxt1, the z-score is reported as 0.822 (inactive).
With GGAUACAAUGCAACUGUCCTT against Kif4 the z-score was -1.08 (inactive).
For GCAGCUAACUCCAAGUCAGTT against Tfam, the z-score was -1.42 (inactive).
With GGUCAUUCGCUUCGAAAAGTT against C1qb the z-score was -2.05 (active).
With GCUAUAAUUUGACAGUUAGTT against Lrba the z-score was 0.0367 (inactive).
In the case of CCAAAUGAAAUUAGUCCUCTT against Eif5, the z-score is reported as -0.347 (inactive).
With GGGUGCACUGGCUAAUAUATT against H2-Ea the z-score was 1.13 (inactive).
For GGAACUGGACAAGGACGAUTT against Arhgdia, the z-score was 1.17 (inactive).
